GLA inh pH 4.5: alpha-galactosidase A (human) inhibition, pH 4.5. P06280. purified enzyme, 4-MU-alpha-Gal fluorescence, pH 4.5. activity change, negative = inhibition, % at 105 µM. 230,000 tested, under 10 active. AID 1467;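 note: 0% = full activity with enzyme and -100% = basal without enzyme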
Target sequence (P06280 whole entry, looked up): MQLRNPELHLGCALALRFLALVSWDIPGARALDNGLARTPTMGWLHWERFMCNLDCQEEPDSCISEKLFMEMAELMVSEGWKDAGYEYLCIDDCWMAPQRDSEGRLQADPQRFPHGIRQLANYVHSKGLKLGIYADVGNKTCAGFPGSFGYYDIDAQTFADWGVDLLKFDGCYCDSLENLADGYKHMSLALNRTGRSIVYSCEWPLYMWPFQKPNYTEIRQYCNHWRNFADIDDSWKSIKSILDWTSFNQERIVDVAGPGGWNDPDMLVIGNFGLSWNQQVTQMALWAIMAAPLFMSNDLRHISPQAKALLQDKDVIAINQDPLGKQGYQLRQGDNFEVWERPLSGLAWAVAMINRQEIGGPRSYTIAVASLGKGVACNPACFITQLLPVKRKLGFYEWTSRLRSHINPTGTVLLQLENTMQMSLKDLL
HTT ATP protect: protects HTT-Q103 PC12 cells, measured by ATP. hit rate 0.14% among 230,000. PC12 HTT-Q103 induced, cytoprotection, ATP luminescence, 40 h. Potency, µM (series often up to 56.4 µM), for inactives: cytoprotection (ATP increase), hits mostly activators; note: potency is the fitted concentration of half-maximal effect; % of control where 0% means no effect; nearly all actives have a fitted effect of over 45% in size
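Quantitative HTS on tebufenozide-induced (100 nM) PC12 cells expressing HTTQ103 exon 1–GFP; compounds tested as a concentration series; survival measured via cellular ATP.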
HttQ103 aggreg: reduces HttQ103-GFP aggregates in PC12 cells; Potency, µM (titrated, usually from 46.1 µM), for the others: at the highest dose activity change, negative = inhibition, hits mostly inhibitors; PC12 HttQ103-GFP aggregates, Acumen cytometry, 40 h; hit rate 1.1% among 220,000; AID 1688; note: potency is the fitted concentration of half-maximal effect; % is set by controls: 0 for no effect and ±100 for the full control effect; nearly all actives have a fitted effect of over 60% in size
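Aggregates are detected as GFP objects 1–25 µm with signal 6 STDEV over background in lysates of induced PC12 cells. These carry Huntingtin exon 1 with 103 glutamines fused to GFP under an ecdysone promoter; compounds titrated.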
aGal spleen mod: inhibits or activates alpha-galactosidase in human spleen homogenate. P06280. human spleen homogenate, 4MU-alpha-Gal fluorescence, 40 min. Potency, µM (top dose mostly 80 µM), inactives show at the highest dose activity change, negative = inhibition, usual class: inhibitors. hit rate 0.008% among 240,000. AID 2107;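 note: potency is the fitted concentration of half-maximal effect; 0% = enzyme with vehicle and -100% = no enzyme basal signal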
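Fluorogenic readout (Ex 365/Em 440 nm) of 4-methylumbelliferone released from 1 mM 4-MU-alpha-galactoside by spleen homogenate, 40 min at 37C, pH 5.0. Data normalized to no-enzyme and enzyme controls; Hill-equation AC50 from compound titrations.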
Starred values were filed as active, the others as inactive; [ ] = dose if it differs, or a comment. Only some compounds are listed: those with a hit (about 1.2% of all), similar ones and a draw of the others. Calls come from the whole dose curve; as a rule, active = well fitted curve in the direction sought with a large enough effect; inconclusive = small, poorly fitted or top-dose-only effect, or another doubt; inactive = no such curve, though single readings can be large; an effect the other way counts as inactive or inconclusive.

For Cc1ccc(O)c(C(=O)c2cnn(C(=O)Cc3csc(C)n3)c2)c1 the results were GLA inh pH 4.5 1.8, HTT ATP protect 16.6%[10 µM], HttQ103 aggreg 22.4µM* and aGal spleen mod 2.7%.
`CC1(C)Cc2c(sc3nc(-c4cccs4)n(N)c(=O)c23)CO1` gave GLA inh pH 4.5 6.1, HTT ATP protect -95.7%, HttQ103 aggreg 10µM* and aGal spleen mod 15.3%.
For COc1ccc(S(=O)(=O)N2CCN(Cc3ccccc3)CC2)cc1 the results were GLA inh pH 4.5 -10.3, HTT ATP protect 0.0%, HttQ103 aggreg -12.7% and aGal spleen mod 2.4%.
For N#Cc1nc(-c2ccc(OCc3ccc(Cl)cc3)cc2)oc1NCc1cccnc1 the results were GLA inh pH 4.5 -3.0, HTT ATP protect -40.4%, HttQ103 aggreg -4.3% and aGal spleen mod -1.7%.
Screening C[C@@H]1CC[C@H]2[C@H](C)[C@H]3CC[C@H]4C5[C@@H](O)CC6=CC(=O)CC[C@]6(C)[C@H]5C[C@H]4C3C(=O)N2C1 (some centres not stated) returned GLA inh pH 4.5 0.6, HTT ATP protect 9.0% and aGal spleen mod 6.7%.
Cc1ccc(C)c(S(=O)(=O)NCc2ccncc2)c1 was read as GLA inh pH 4.5 -0.5, HTT ATP protect -15.1%, HttQ103 aggreg 10µM* and aGal spleen mod 9.4%.
For Cc1ncc(CC(=O)n2cc(C(=O)c3cc(F)ccc3O)cn2)s1 the results were GLA inh pH 4.5 6.3, HTT ATP protect -12.6%, HttQ103 aggreg -13.1% and aGal spleen mod 2.9%.
Screening Cc1cccc(NC2=NC3(CCCCC3)N=C(N)N2)c1C returned GLA inh pH 4.5 3.1, HTT ATP protect -2.0%, HttQ103 aggreg -0.7% and aGal spleen mod -1.0%.
For N#C/C(=N\Nc1ccc(S(=O)(=O)N2CCOCC2)cc1)C(N)=S the results were GLA inh pH 4.5 -16.2, HTT ATP protect 5.1%[10 µM], HttQ103 aggreg 5.4%[9.22 µM] and aGal spleen mod 3.2%.
Screening CC(C)(C)OC(=O)NC(NC(=O)OCC1c2ccccc2-c2ccccc21)C(=O)O (configuration not stated) returned aGal spleen mod 15.5%.
`O=C(Oc1c(CN2CCOCC2)cc(Cl)c2cccnc12)c1ccc(F)cc1` gave GLA inh pH 4.5 -5.3, HTT ATP protect -98.1%[10 µM], HttQ103 aggreg 1µM* and aGal spleen mod 1.8%.
Screening Cc1ccccc1NC(=S)N/N=C/C(C)c1ccccc1 (configuration not stated) returned GLA inh pH 4.5 -9.1, HTT ATP protect 4.47µM*, HttQ103 aggreg -1.5% and aGal spleen mod 7.2%.
`COC(=O)c1c(C)n(-c2ccccc2)c2ccc(O)cc12` gave GLA inh pH 4.5 -7.7, HTT ATP protect -25.0%, HttQ103 aggreg -21.2% and aGal spleen mod -1.6%.
CCOc1cc(S(=O)(=O)N2CCN(Cc3ccccc3)CC2)ccc1Br was read as GLA inh pH 4.5 -3.8, HTT ATP protect -0.9%[0.074 µM], HttQ103 aggreg 11.2µM* and aGal spleen mod -3.0%.
Screening CC1(C)Cc2c(sc3[nH]c(=S)n(Cc4ccccc4)c(=O)c23)CO1 returned GLA inh pH 4.5 -1.2, HTT ATP protect -60.3%, HttQ103 aggreg 17.8µM* and aGal spleen mod 0.9%.
`Cc1cccc(N2C(=O)CC(Sc3nnc(C)s3)C2=O)c1` (configuration not stated) gave GLA inh pH 4.5 3.2, HTT ATP protect -4.2%[10 µM], HttQ103 aggreg 14.1µM* and aGal spleen mod -28.2%.
Screening Cc1sc2ncnc(NCC3COc4ccccc4O3)c2c1C (configuration not stated) returned GLA inh pH 4.5 -4.6, HTT ATP protect 29.7%[10 µM], HttQ103 aggreg inconclusive and aGal spleen mod 6.5%.
`N#Cc1nc(-c2ccc(OCc3ccccc3)cc2)oc1NCc1cccnc1` gave GLA inh pH 4.5 -1.5, HTT ATP protect -67.5%[0.074 µM], HttQ103 aggreg 12.6µM* and aGal spleen mod -3.0%.
For C=CCc1cccc(/C=N/NC(=O)CNc2ccccc2)c1O the results were GLA inh pH 4.5 1.0, HTT ATP protect -72.6%, HttQ103 aggreg 11.2µM* and aGal spleen mod -0.1%.
Cc1[nH]c2ccc(C(=O)O)cc2c1C was read as GLA inh pH 4.5 2.2, HTT ATP protect -26.1%, HttQ103 aggreg -0.2%[9.22 µM] and aGal spleen mod 0.3%.
For CCOP(=O)(OCC)C(=Cc1cc(C(C)(C)C)c(O)c(C(C)(C)C)c1)P(=O)(OCC)OCC the results were aGal spleen mod 1.0%.
Screening O=C1CC(c2ccccc2)Cc2nc3nc(C(F)(F)F)nn3cc21 (configuration not stated) returned GLA inh pH 4.5 0.7, HTT ATP protect -6.9%, HttQ103 aggreg 12.6µM* and aGal spleen mod -5.5%.
`C=CCc1cccc(/C=N/NC(=O)CNc2cccc3ccccc23)c1O` gave GLA inh pH 4.5 1.9, HTT ATP protect -13.3%[10 µM], HttQ103 aggreg 24.7% and aGal spleen mod 11.4%.
